Assay results published in PubChem BioAssay AID1159580 (chemical genetic matrix, 2015).
The campaign covered roughly 5,500 compounds. About 2,000 (36%) were called active. About 18% were inconclusive and are not listed. This is one part of the list. A number with no mark means an inactive call. Rule as the data show it: active = normalized growth mostly below about 0.91 (no sharp cut-off); inconclusive = no clear call, values can overlap the other calls; inactive = mostly above about 0.92.

Experiment: chemical genetic growth profiling, strain panel (AID 1159580);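 also: tested at 20 µM; growth read once vehicle control cultures reached saturation at 30 °C; 1 = growth at the plate median or of vehicle wells; lower values mean less growth of the strain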
Details: S. cerevisiae deletion strains, growth OD

O=C1CC(CSc2ccc(Cl)cc2)=NN1
normalized growth (locus YAL013W, strain DEP1, hits give low values): 0.957
normalized growth (locus YBR229C, strain ROT2, hits give low values): 0.911 (active)
normalized growth (locus YCL061C, strain MRC1, hits give low values): 0.95
normalized growth (locus YDL101C, strain DUN1, hits give low values): 1.02
normalized growth (locus YDR150W, strain NUM1, hits give low values): 0.968
normalized growth (locus YEL061C, strain CIN8, hits give low values): 0.832 (active)
normalized growth (locus YGR078C, strain PAC10, hits give low values): 0.963
normalized growth (locus YHR030C, strain SLT2, hits give low values): 0.752
normalized growth (locus YHR087W, strain rtc3, hits give low values): 0.837 (active)
normalized growth (locus YJL187C, strain SWE1, hits give low values): 0.908 (active)
normalized growth (locus YJR043C, strain POL32, hits give low values): 0.982
normalized growth (locus YJR075W, strain HOC1, hits give low values): 0.936
normalized growth (locus YLR039C, strain RIC1, hits give low values): 1.02
normalized growth (locus YLR058C, strain SHM2 (second series), hits give low values): 0.949
normalized growth (locus YLR085C, strain ARP6, hits give low values): 0.659 (active)
normalized growth (locus YLR262C, strain YPT6, hits give low values): 0.987
normalized growth (locus YML094W, strain GIM5, hits give low values): 0.857 (active)
normalized growth (locus YMR219W, strain ESC1, hits give low values): 0.918 (active)
normalized growth (locus YMR263W, strain SAP30, hits give low values): 0.978
normalized growth (locus YNL153C, strain GIM3, hits give low values): 0.965
normalized growth (locus YNL298W, strain CLA4 (second series), hits give low values): 0.789 (active)
normalized growth (locus YNL322C, strain KRE1, hits give low values): 0.938 (active)
normalized growth (locus YNR030W, strain Alg12, hits give low values): 0.844 (active)
normalized growth (locus YPL055C, strain LGE1, hits give low values): 0.89
normalized growth (locus YPL241C, strain CIN2, hits give low values): 0.83 (active)
normalized growth (locus YPR135W, strain CTF4, hits give low values): 0.639 (active)
